Rows were chosen to be rich in hits. Some 18% of all compounds tested hit in one or more screens of this group.
LDHA inh – inhibitors of human lactate dehydrogenase A. activity change, % (values are at about 110 or 230 µM). hit rate 0.15% among 480,000. P00338. purified LDHA, NADH/diaphorase-resazurin fluorescence; hits give low values; in the data active means activity change below about -30%; inconclusive means mostly about -25% to -30%;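 further: plate controls were DMSO wells for no effect and wells without enzyme for full effect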
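Human LDH5 at 2 nM final in Tris HCl pH 7.4 with 0.06 mM NADH and 0.2 mM pyruvate, reacted 5 minutes at room temperature. Remaining NADH coupled via diaphorase/resazurin; resorufin fluorescence read at 0 and 20 minutes, normalized to enzyme-free and DMSO wells.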
RORgamma inh – ROR gamma (mouse) transcription inhibition | Potency, µM (highest dose often 53.6 µM), inactives show at the top dose activity change, negative = inhibition, most hits filed as inhibitors | P51450 | Drosophila S2 Gal4-RORgamma UAS-luciferase reporter, 20 h | hit rate 5.4% among 310,000 | AID 2551; further: potency means the concentration at half of the fitted maximal effect; nearly all actives have a fitted effect of over 60% in size
Target sequence (P51450 whole entry, looked up, the tested form may be a part): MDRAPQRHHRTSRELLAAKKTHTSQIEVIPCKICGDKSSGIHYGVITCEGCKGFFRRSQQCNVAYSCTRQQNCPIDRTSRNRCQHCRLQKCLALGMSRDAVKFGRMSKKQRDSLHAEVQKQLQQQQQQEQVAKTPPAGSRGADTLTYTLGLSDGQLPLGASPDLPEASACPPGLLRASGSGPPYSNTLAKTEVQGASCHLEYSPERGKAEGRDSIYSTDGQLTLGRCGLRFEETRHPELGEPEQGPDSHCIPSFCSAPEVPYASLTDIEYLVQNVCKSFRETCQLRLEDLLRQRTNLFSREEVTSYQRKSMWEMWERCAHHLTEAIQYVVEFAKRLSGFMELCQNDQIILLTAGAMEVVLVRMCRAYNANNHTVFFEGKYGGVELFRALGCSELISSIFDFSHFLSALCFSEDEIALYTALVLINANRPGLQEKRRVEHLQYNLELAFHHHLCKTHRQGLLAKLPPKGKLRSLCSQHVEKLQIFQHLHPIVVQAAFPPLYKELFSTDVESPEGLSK
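Using a luciferase readout, inhibitors were identified by reduced reporter activity in Drosophila cells coexpressing a copper-inducible Gal4–ROR gamma fusion and UAS-driven Photinus luciferase, incubated 20 hr after 700 uM copper sulfate.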
DT40 TDP1 CPT – DT40-hTDP1 cell growth loss with CPT | Potency, µM (titrated, usually from 46.2 µM), for the others: at the highest dose activity change, negative = growth inhibition, actives largely listed as inhibitors | hit rate 12% among 420,000 | chicken DT40 Tdp1-/-;hTDP1 cells + 20 nM CPT, ATP luminescence, 48 h; further: potency means the concentration at half of the fitted maximal effect; nearly all actives have a fitted effect of over 55% in size
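Chicken DT40 Tdp1-/- cells complemented with human TDP1, 400 cells/well, exposed to compounds plus 20 nM camptothecin for at least 48 h at 37 C; viability read as ATP content by CellTiter-Glo luminescence.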
IL1B secr inh – blocks inflammasome-driven IL-1 beta release; AID 743279; hit rate 4.7% among 360,000; activity change, % at 57.5 µM; THP-1 LPS/ATP IL-1B secretion, AlphaLISA, 16 h; hits give low values; in the data active means activity change below about -50%; inconclusive means mostly about -30% to -49%
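Secreted IL-1B measured by AlphaLISA bead assay after 16 h compound exposure of THP-1 cells; compounds (final up to 57.5 uM) added 1 h before LPS (250 ng/mL) and ATP (1.25 mM) stimulation; lower signal means less secretion.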
VP16 counter – Gal4-VP16 reporter inhibition counter-screen. Drosophila S2 Gal4-VP16 UAS-luciferase, luminescence, 20 h. Potency, µM (top dose mostly 53.6 µM), for inactives: at the highest dose activity, negative = inhibition, most hits filed as inhibitors. hit rate 3.5% among 310,000;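 further: Gal4-VP16 expression switched on by copper sulfate through the metallothionein promoter; potency means the concentration at half of the fitted maximal effect; nearly all actives have a fitted effect of over 50% in size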
TDP1 cell noCPT – qHTS for Inhibitors of human tyrosyl-DNA phosphodiesterase 1 (TDP1): qHTS in cells in absence of CPT | DT40 Tdp1-/- hTDP1 cells, no CPT, ATP luminescence, 48 h | Potency, µM (titrated, usually from 46.2 µM), without a hit: at the top dose activity change, negative = growth inhibition, actives largely listed as inhibitors | hit rate 15% among 420,000; further: potency means the concentration at half of the fitted maximal effect; nearly all actives have a fitted effect of over 55% in size
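Seeded 400 DT40-hTDP1 cells/well (vehicle DMSO, no 20 nM CPT); pinned compounds; ≥48 hr at 37 °C; CellTiter-Glo luminescence as viability measure.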
* = called active by the depositor; [ ] = another dose, or the depositor's remark. Unless noted, the call rests on the fitted dose curve; in most records, active means well fitted curve in the direction sought with a large enough effect; inconclusive means small, poorly fitted or top-dose-only effect, or another doubt; inactive means no such curve, though single readings can be large; an effect the other way counts as inactive or inconclusive. Unless noted, on the % scale 0 is the no-effect control and ±100 the full control effect.

What do the screens show for `COc1ccccc1N1CCN(C(CNC(=O)C(=O)NCCc2ccccc2)c2cccnc2)CC1` (stereo unspecified)?
LDHA inh: -7.5; DT40 TDP1 CPT: 10.3µM*; TDP1 cell noCPT: 8.2µM*

How did O=c1c2ccccc2nc2c3ccccc3cnn12 do in these assays?
LDHA inh: -7.0; RORgamma inh: -15.1%; DT40 TDP1 CPT: inconclusive; IL1B secr inh: 0.0; VP16 counter: 12.4%; TDP1 cell noCPT: inconclusive

How did C=C(C)Cn1c(SCc2ccccc2Cl)nc2c1c(=O)n(C)c(=O)n2C do in these assays?
LDHA inh: 4.8

Results for COc1ccc(/C=C/C(=O)c2ccccn2)cc1 ?
LDHA inh: 28.5; RORgamma inh: 11.2µM*; DT40 TDP1 CPT: 20.6µM*; IL1B secr inh: inconclusive; VP16 counter: 11.2µM*; TDP1 cell noCPT: inconclusive

How did C#CCOCCOCCOCCNc1nc(N2CCN(C(=O)CCCCCCCCCCNC(=O)[C@H](CCCCN)n3cc(C[C@@H](C)CC)nn3)CC2)nc(N2CCN(C(=O)CCCCCCCCCCNC(=O)[C@@H]([C@H](C)O)n3cc(C)nn3)CC2)n1 do in these assays?
LDHA inh: 1.1; DT40 TDP1 CPT: 4.61µM*; IL1B secr inh: inconclusive; TDP1 cell noCPT: 5.17µM*

Results for O=C(Cn1ccc(=O)[nH]c1=O)c1ccc([N+](=O)[O-])o1 ?
LDHA inh: 11.4; DT40 TDP1 CPT: 5.17µM*; IL1B secr inh: inconclusive; TDP1 cell noCPT: 2.06µM*

Results for Cc1cc(NC(=O)COC(=O)c2ccc3c(c2)NC(=O)C(C)S3)no1 (stereo unspecified) ?
LDHA inh: -0.7

What do the screens show for `CC(C)(C)OC(=O)N1CCC(c2c(C(=O)NCc3ccccc3)cnn2-c2ccccc2)CC1`?
LDHA inh: 2.8; DT40 TDP1 CPT: inconclusive; TDP1 cell noCPT: inconclusive

How did Oc1ccc(C2CNCCc3c2cc(O)c(O)c3Cl)cc1 (stereo unspecified) do in these assays?
LDHA inh: -9.6; RORgamma inh: 0.3%[10 µM]; DT40 TDP1 CPT: inconclusive; IL1B secr inh: -0.9; VP16 counter: -0.2%; TDP1 cell noCPT: -3.8%

What do the screens show for `CC(C)(C)C(=O)CSc1nccc(C(F)(F)F)n1`?
LDHA inh: 9.7

Results for CC1CCN(Cc2ccc(NC(=O)C3CCN(c4nnc(-n5cccc5)s4)CC3)cc2)CC1 ?
LDHA inh: -5.8; RORgamma inh: -5.1%; DT40 TDP1 CPT: 18.4µM*; IL1B secr inh: -5.6; VP16 counter: -2.9%; TDP1 cell noCPT: inconclusive

What do the screens show for `O=C(C1CCCN(S(=O)(=O)c2cccc3nsnc23)C1)N1CCCCCC1` (stereo unspecified)?
LDHA inh: -6.9; RORgamma inh: 4.4%; DT40 TDP1 CPT: -24.5%; IL1B secr inh: 10.9; VP16 counter: -13.5%; TDP1 cell noCPT: inconclusive

Results for CCCc1ccc(C(C)NC(=S)NCc2ccc(F)cc2)cc1 (stereo unspecified) ?
LDHA inh: -2.6; RORgamma inh: 0.631µM*; DT40 TDP1 CPT: inconclusive; IL1B secr inh: 28.0; VP16 counter: 3.16µM*; TDP1 cell noCPT: inconclusive

What do the screens show for `Cc1[nH]n(-c2ccc([N+](=O)[O-])cc2)c(=O)c1C=NCC1CCCO1` (stereo unspecified)?
LDHA inh: -3.2; RORgamma inh: -4.8%; DT40 TDP1 CPT: 10.3µM*; IL1B secr inh: 9.9; VP16 counter: -1.9%; TDP1 cell noCPT: 10.3µM*

What do the screens show for `COc1ccccc1N1CCN(C(=O)C2CCN(S(=O)(=O)c3ccc4c(c3)CC(C)N4C(=O)C3CC3)CC2)CC1` (stereo unspecified)?
LDHA inh: -4.8; RORgamma inh: inconclusive; DT40 TDP1 CPT: inconclusive; IL1B secr inh: -52.6*; VP16 counter: -8.4%; TDP1 cell noCPT: inconclusive

How did COc1ccc(NS(=O)(=O)c2cc(-c3cnc(C4CC4)o3)ccc2C)cc1 do in these assays?
LDHA inh: 4.2; RORgamma inh: 10.9%; DT40 TDP1 CPT: 6.51µM*; IL1B secr inh: -1.2; VP16 counter: -19.7%; TDP1 cell noCPT: 4.61µM*

How did COc1cc(/C=C2\N=C(c3ccccc3)NNC2=O)cc(OC)c1OC do in these assays?
LDHA inh: 1.2; RORgamma inh: -5.5%; DT40 TDP1 CPT: 5.17µM*; IL1B secr inh: 29.2; VP16 counter: -1.2%; TDP1 cell noCPT: 4.61µM*

Results for CCCCNS(=O)(=O)c1cc(-c2n[nH]c(=O)c3ccccc23)ccc1C ?
LDHA inh: -3.8

What do the screens show for `NC(=O)Cc1csc(NC(=O)CCc2ncc(-c3ccccc3Cl)o2)n1`?
LDHA inh: 3.9

Results for O=C1CC(N(O)c2ccccc2)C(=O)N1c1ccc(Cl)c(Cl)c1 (stereo unspecified) ?
LDHA inh: -1.4; RORgamma inh: 14.3%; DT40 TDP1 CPT: inconclusive; IL1B secr inh: -17.5; VP16 counter: -0.3%; TDP1 cell noCPT: inconclusive

Results for O=C(/C=C/N(c1ccccc1)c1ccccn1)C(F)(F)F ?
LDHA inh: 6.4

How did COCc1c(C(=O)N2CCN(Cc3ccc4c(c3)OCO4)CC2)oc2ccccc12 do in these assays?
LDHA inh: -3.8; DT40 TDP1 CPT: inconclusive; IL1B secr inh: -3.3; TDP1 cell noCPT: inconclusive

What do the screens show for `O=C1C(c2ccnc3ccccc23)=C(O)c2ccccc21`?
LDHA inh: -4.7; RORgamma inh: 5.01µM*; DT40 TDP1 CPT: 13µM*; IL1B secr inh: 23.1; VP16 counter: inconclusive; TDP1 cell noCPT: 11.6µM*

Results for Cc1ccc(C(=O)NC2CCCc3c2cnn3-c2ccc(F)cc2F)cn1 (stereo unspecified) ?
RORgamma inh: inconclusive; VP16 counter: 2.82µM*

What do the screens show for `Cc1nc2ccccc2nc1CN1CCOc2ccc(CN3CCc4sccc4C3)cc2C1`?
DT40 TDP1 CPT: 8.8%; TDP1 cell noCPT: -9.0%

How did COC(=O)[C@@]12CCCN1[C@H](c1ccc(-c3ccc(F)cc3)cc1)[C@H]1C(=O)N(C)C(=O)[C@H]12 do in these assays?
LDHA inh: -1.9; DT40 TDP1 CPT: inconclusive; IL1B secr inh: 6.5; TDP1 cell noCPT: inconclusive

What do the screens show for `Cc1cccc(N(C(=O)c2snc(C(N)=O)c2N)C(C(=O)NCC2CCCO2)c2cccs2)c1` (stereo unspecified)?
LDHA inh: -1.9; RORgamma inh: 29.7%; DT40 TDP1 CPT: -88.1%; IL1B secr inh: 13.1; VP16 counter: 5.9%; TDP1 cell noCPT: 0.411µM*

What do the screens show for `NC(=O)c1cccc2c1-c1ccccc1/C2=N/NC(N)=S`?
LDHA inh: -2.6; RORgamma inh: inconclusive; DT40 TDP1 CPT: 15.3%; IL1B secr inh: -5.5; VP16 counter: inconclusive; TDP1 cell noCPT: inconclusive

What do the screens show for `O=C(Nc1ncccc1O)c1cccc(S(=O)(=O)N2CCCc3ccccc32)c1`?
LDHA inh: 7.7; DT40 TDP1 CPT: -14.6%; IL1B secr inh: -12.1; TDP1 cell noCPT: -22.5%

Results for CCc1ccc(N=Nc2ccc(O)c3[nH]cnc23)cc1 ?
LDHA inh: -8.7; DT40 TDP1 CPT: inconclusive; IL1B secr inh: -3.0; TDP1 cell noCPT: 23.1µM*

Results for COC1C=COC2(C)Oc3c(C)c(O)c4c(O)c(c(CN5CCN(C)CC5)c(O)c4c3C2=O)NC(=O)C(C)=CC=CC(C)C(O)C(C)C(O)C(C)C(OC(C)=O)C1C (stereo unspecified) ?
LDHA inh: 27.6; DT40 TDP1 CPT: 23.1µM*; IL1B secr inh: -6.3; TDP1 cell noCPT: 20.6µM*
